Test results reported in PubChem BioAssay AID1159580 (chemical genetic matrix, 2015).
About 2,000 (36%) of roughly 5,500 compounds were called active. Not shown: some 18% with an inconclusive outcome. Rule as the data show it: active = normalized growth mostly below about 0.91 (no sharp cut-off); inconclusive = no clear call, values can overlap the other calls; inactive = mostly above about 0.92. The list shows a part of the results.

Experiment: chemical genetic growth profiling, strain panel (AID 1159580);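 also: tested at 20 µM; growth read once vehicle control cultures reached saturation at 30 °C; 1 = growth at the plate median or of vehicle wells; lower values mean less growth of the strain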
Conditions: growth OD

Measured: normalized growth

NC(=O)NC1NC(=O)NC1=O (configuration not stated)
inactive: S. cerevisiae deletion strains, locus YJR075W, strain HOC1, active compounds read low 1.01 | S. cerevisiae deletion strains, locus YKL009W, strain mrt4, active compounds read low 0.989 | S. cerevisiae deletion strains, locus YKL068W, active compounds read low 0.987 | S. cerevisiae deletion strains, locus YKL085W, strain MDH1 (second series), active compounds read low 0.981 | S. cerevisiae deletion strains, locus YKL085W, strain MDH1, active compounds read low 0.981 | S. cerevisiae deletion strains, locus YKL160W, strain elf1, active compounds read low 0.979 | S. cerevisiae deletion strains, locus YKL190W, strain CNB1, active compounds read low 0.997 | S. cerevisiae deletion strains, locus YKR001C, strain vps1, active compounds read low 0.984 | S. cerevisiae deletion strains, locus YKR026C, strain gcn3, active compounds read low 1 | S. cerevisiae deletion strains, locus YKR091W, strain srl3, active compounds read low 1 | S. cerevisiae deletion strains, locus YLL001W, strain dnm1, active compounds read low 1 | S. cerevisiae deletion strains, locus YLL026W, active compounds read low 1.01 | S. cerevisiae deletion strains, locus YLL041C, strain sdh2, active compounds read low 1 | S. cerevisiae deletion strains, locus YLR027C, strain aat2, active compounds read low 1 | S. cerevisiae deletion strains, locus YLR039C, strain RIC1, active compounds read low 1.03 | S. cerevisiae deletion strains, locus YLR058C, strain SHM2, active compounds read low 0.99 | S. cerevisiae deletion strains, locus YLR102C, strain apc9, active compounds read low 0.987 | S. cerevisiae deletion strains, locus YLR113W, strain HOG1, active compounds read low 1.04 | S. cerevisiae deletion strains, locus YLR221C, strain rsa3, active compounds read low 0.998 | S. cerevisiae deletion strains, locus YLR258W, strain gsy2, active compounds read low 1 | S. cerevisiae deletion strains, locus YLR262C, strain YPT6 (second series), active compounds read low 1.02 | S. cerevisiae deletion strains, locus YLR262C, strain YPT6, active compounds read low 0.965 | S. cerevisiae deletion strains, locus YLR268W, strain sec22, active compounds read low 0.917 | S. cerevisiae deletion strains, locus YLR320W, strain mms22, active compounds read low 1 | S. cerevisiae deletion strains, locus YLR330W, strain CHS5, active compounds read low 0.991 | S. cerevisiae deletion strains, locus YLR342W, strain FKS1 (second series), active compounds read low 1.06 | S. cerevisiae deletion strains, locus YLR342W, strain FKS1, active compounds read low 1 | S. cerevisiae deletion strains, locus YLR357W, strain rsc2, active compounds read low 0.968 | S. cerevisiae deletion strains, locus YLR370C, strain arc18, active compounds read low 1 | S. cerevisiae deletion strains, locus YLR371W, strain rom2, active compounds read low 0.971 | S. cerevisiae deletion strains, locus YLR384C, strain iki3, active compounds read low 1.01 | S. cerevisiae deletion strains, locus YLR418C, strain cdc73, active compounds read low 0.965 | S. cerevisiae deletion strains, locus YML016C, strain PPZ1, active compounds read low 0.987 | S. cerevisiae deletion strains, locus YML032C, strain rad52, active compounds read low 0.981 | S. cerevisiae deletion strains, locus YML120C, strain ndi1, active compounds read low 1.01 | S. cerevisiae deletion strains, locus YML124C, strain tub3, active compounds read low 0.978 | S. cerevisiae deletion strains, locus YMR058W, strain fet3, active compounds read low 1.01 | S. cerevisiae deletion strains, locus YMR078C, strain ctf18, active compounds read low 0.976 | S. cerevisiae deletion strains, locus YMR125W, strain sto1, active compounds read low 1 | S. cerevisiae deletion strains, locus YMR129W, active compounds read low 1 | S. cerevisiae deletion strains, locus YMR205C, strain PFK2, active compounds read low 0.982 | S. cerevisiae deletion strains, locus YMR223W, strain ubp8, active compounds read low 1 | S. cerevisiae deletion strains, locus YMR231W, strain pep5, active compounds read low 0.994 | S. cerevisiae deletion strains, locus YMR263W, strain SAP30, active compounds read low 0.988 | S. cerevisiae deletion strains, locus YMR307W, strain GAS1, active compounds read low 1.01 | S. cerevisiae deletion strains, locus YNL067W, strain RPL9B, active compounds read low 0.982 | S. cerevisiae deletion strains, locus YNL071W, strain lat1, active compounds read low 1.01 | S. cerevisiae deletion strains, locus YNL128W, strain TEP1, active compounds read low 0.997 | S. cerevisiae deletion strains, locus YNL153C, strain GIM3, active compounds read low 0.987 | S. cerevisiae deletion strains, locus YNL183C, strain NPR1, active compounds read low 0.977 | S. cerevisiae deletion strains, locus YNL209W, strain ssb2, active compounds read low 1 | S. cerevisiae deletion strains, locus YNL233W, strain BNI4, active compounds read low 0.978 | S. cerevisiae deletion strains, locus YNL248C, strain rpa49, active compounds read low 0.999 | S. cerevisiae deletion strains, locus YNL250W, strain rad50, active compounds read low 0.981 | S. cerevisiae deletion strains, locus YNL271C, strain bni1, active compounds read low 0.977 | S. cerevisiae deletion strains, locus YNL298W, strain CLA4, active compounds read low 0.985 | S. cerevisiae deletion strains, locus YNL307C, strain MCK1, active compounds read low 0.985 | S. cerevisiae deletion strains, locus YNL322C, strain KRE1 (second series), active compounds read low 0.986 | S. cerevisiae deletion strains, locus YNL322C, strain KRE1, active compounds read low 0.998 | S. cerevisiae deletion strains, locus YNR049C, strain mso1, active compounds read low 1.01 | S. cerevisiae deletion strains, locus YNR052C, strain pop2, active compounds read low 0.992 | S. cerevisiae deletion strains, locus YOL006C, strain TOP1, active compounds read low 0.996 | S. cerevisiae deletion strains, locus YOL012C, strain htz1 0.886 | S. cerevisiae deletion strains, locus YOL147C, strain pex11, active compounds read low 0.983 | S. cerevisiae deletion strains, locus YOR001W, strain rrp6, active compounds read low 1 | S. cerevisiae deletion strains, locus YOR061W, strain CKA2, active compounds read low 0.991 | S. cerevisiae deletion strains, locus YOR069W, strain VPS5, active compounds read low 0.99 | S. cerevisiae deletion strains, locus YOR070C, strain gyp1, active compounds read low 1 | S. cerevisiae deletion strains, locus YOR080W, strain dia2, active compounds read low 0.993 | S. cerevisiae deletion strains, locus YOR083W, strain WHI5, active compounds read low 0.992 | S. cerevisiae deletion strains, locus YOR106W, strain vam3, active compounds read low 0.99 | S. cerevisiae deletion strains, locus YOR136W, strain idh2, active compounds read low 0.993 | S. cerevisiae deletion strains, locus YOR144C, strain elg1, active compounds read low 0.984 | S. cerevisiae deletion strains, locus YOR184W, strain ser1, active compounds read low 0.967 | S. cerevisiae deletion strains, locus YOR231W, strain MKK1, active compounds read low 1.03 | S. cerevisiae deletion strains, locus YOR265W, strain rbl2, active compounds read low 1.03 | S. cerevisiae deletion strains, locus YOR270C, strain vph1, active compounds read low 1.03 | S. cerevisiae deletion strains, locus YOR290C, strain snf2, active compounds read low 1.03 | S. cerevisiae deletion strains, locus YOR316C, strain cot1, active compounds read low 0.977 | S. cerevisiae deletion strains, locus YPL051W, strain arl3, active compounds read low 1 | S. cerevisiae deletion strains, locus YPL055C, strain LGE1, active compounds read low 1.01 | S. cerevisiae deletion strains, locus YPL078C, strain atp4, active compounds read low 1 | S. cerevisiae deletion strains, locus YPL106C, strain sse1, active compounds read low 0.977 | S. cerevisiae deletion strains, locus YPL240C, strain hsp82, active compounds read low 1.01 | S. cerevisiae deletion strains, locus YPL241C, strain CIN2, active compounds read low 0.992 | S. cerevisiae deletion strains, locus YPL256C, strain CLN2, active compounds read low 1.03 | S. cerevisiae deletion strains, locus YPR119W, strain clb2, active compounds read low 0.982 | S. cerevisiae deletion strains, locus YPR141C, strain kar3, active compounds read low 0.98 | S. cerevisiae deletion strains, locus YPR163C, strain tif3, active compounds read low 0.981 | S. cerevisiae deletion strains, locus YPR167C, strain met16, active compounds read low 0.979 | S. cerevisiae deletion strains, strain wtn01, active compounds read low 0.971 | S. cerevisiae strains, strain wild type, active compounds read low 0.996
